Several values for one entry are separate records, joined by “and”; a condition that tells them apart may be missing. Identical values can stand only once.
Each compound was assayed on H9c2 (assay: protection of cardiomyocytes from stress damage, SAR follow-up, cell-based, panel, H9c2 and HL-1, ATP luminescence, set 2 (AID 651871;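 also: cells exposed to stressor for 2 h before ATP readout; reference of the scale not given here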)). Details: H9c2/HL-1 cardiomyocytes, 2-deoxyglucose stress, with 2-deoxyglucose; run 12, at 79 µM (top of the series).
COc1ccc2c(c1OC)C(=O)N1c3ccccc3C(=O)N(Cc3cccc(Cl)c3Cl)C21 (stereo not drawn) was tested, and the activity (protection/inhibition) was 79.7% and 81.4% and -3.37%.
For COc1ccc2nc(-c3cc(OC)c(OC)c(OC)c3)cc(C(=O)NCC(=O)Nc3ccc(C(C)=O)cc3)c2c1, the activity (protection/inhibition) was 79.9%.
Work on CCOC(=O)c1cccc(NC(=O)CNC(=O)c2cc(-c3cc(OC)c(OC)c(OC)c3)nc3ccccc23)c1 yielded an activity (protection/inhibition) of 86.3%.
